In PubChem BioAssay (NCATS):
Results filed as inconclusive are left out. Where a call stands in place of a potency, no number is given. The source made the active and inactive calls. Calls come from the whole dose curve; as a rule, active = well fitted inhibition curve with a large enough effect; inconclusive = small, poorly fitted or top-dose-only effect; inactive = flat fitted curve, though single readings scatter.

Key:
Test in all cases: qHTS profiling for inhibitors of Plasmodium falciparum proliferation (AID 504749); note: nearly all actives have a fitted effect of over 60% in size
Conditions in all cases: P. falciparum in erythrocytes, SYBR Green DNA, 72 h; series mostly up to 28.7 µM
[1] = tested on: AA1029
Procedure, shortened: (§1)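 P. falciparum-infected erythrocytes (0.3% parasitemia, 2.5% hematocrit final) were exposed to compounds for 72 h at 37 C in 5% CO2, then lysed with SYBR Green buffer overnight at room temperature; parasite DNA fluorescence was normalized to artemisinin and DMSO controls.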

[2] = tested on: CP211
Procedure, shortened: as §1

[3] = tested on: CP215
Procedure, shortened: as §1

[4] = tested on: CP260
Procedure, shortened: as §1

[5] = tested on: CP297
Procedure, shortened: as §1

[6] = tested on: CP315
Procedure, shortened: as §1

[7] = tested on: CP335
Procedure, shortened: as §1

[8] = tested on: DIV14
Procedure, shortened: as §1

[9] = tested on: DIV17
Procedure, shortened: as §1

[10] = tested on: DIV30
Procedure, shortened: as §1

[11] = tested on: FAB9
Procedure, shortened: as §1

[12] = tested on: GB4
Procedure, shortened: as §1

[13] = tested on: ICS
Procedure, shortened: as §1

[14] = tested on: JCK
Procedure, shortened: as §1

[15] = tested on: N140
Procedure, shortened: as §1

[16] = tested on: P93_24
Procedure, shortened: as §1

[17] = tested on: PAD
Procedure, shortened: as §1

[18] = tested on: PC15
Procedure, shortened: as §1

[19] = tested on: TAB165
Procedure, shortened: as §1

[20] = tested on: W2
Procedure, shortened: as §1
Potency is the fitted concentration of half-maximal effect.

SMILES | Potency [1] | Potency [2] | Potency [3] | Potency [4] | Potency [5] | Potency [6] | Potency [7] | Potency [8] | Potency [9] | Potency [10] | Potency [11] | Potency [12] | Potency [13] | Potency [14] | Potency [15] | Potency [16] | Potency [17] | Potency [18] | Potency [19] | Potency [20]
NC(C(=O)O)c1ccc(O)cc1 (stereo not drawn) | inactive | inactive | inactive | inactive | inactive | inactive | inactive | inactive | inactive | inactive | inactive | inactive | inactive | inactive | inactive | inactive | inactive | inactive | inactive | inactive
C=CC1CN2CCC1CC2[C@@H](O)c1ccnc2ccc(OC)cc12 (stereo partly drawn) | 282 nM (active) | 675 nM (active) | 478 nM (active) | 355 nM (active) | 757 nM (active) | 953 nM (active) | 338 nM (active) | 213 nM (active) | 135 nM (active) | 338 nM (active) | 79.4 nM (active) | 135 nM (active) | 89.1 nM (active) | 2000 nM (active) | 316 nM (active) | 398 nM (active) | 251 nM (active) | 89.1 nM (active) | 251 nM (active) | 190 nM (active)
CCCC[C@H](O)c1ccccc1 | inactive | inactive | inactive | inactive | inactive | inactive | inactive | inactive | inactive | inactive | inactive | inactive | inactive | inactive | inactive | inactive | inactive | inactive | inactive | inactive
CC12C=CC(=O)C=C1[C@@H](F)CC1C2C(O)CC2(C)C1CC[C@]2(O)C(=O)CO (stereo partly drawn) | inactive | inactive | inactive | inactive | inactive | inactive | inactive | inactive | inactive | inactive | inactive | inactive | inactive | inactive | inactive | inactive | inactive | inactive | inactive | inactive
CC(=O)NC1[C@H]([C@H](O)[C@H](O)CO)OC(C(=O)O)=C[C@H]1N=C(N)N (stereo partly drawn) | inactive | inactive | inactive | inactive | inactive | inactive | inactive | inactive | inactive | inactive | inactive | inactive | inactive | inactive | inactive | inactive | inactive | inactive | inactive | inactive
OC[C@@H]1O[C@](CO)(O[C@H]2O[C@H](CO)[C@@H](O)[C@H](O)[C@H]2O)[C@H](O)[C@H]1O | inactive | inactive | inactive | inactive | inactive | inactive | inactive | inactive | inactive | inactive | inactive | inactive | inactive | inactive | inactive | inactive | inactive | inactive | inactive | inactive
O=C1CC[C@H](C(=O)N[C@@H]2C[C@H]2c2ccccc2)N1 | inactive | inactive | inactive | inactive | inactive | inactive | inactive | inactive | inactive | inactive | inactive | inactive | inactive | inactive | inactive | inactive | inactive | inactive | inactive | inactive
CNC(=O)C(N)CSC(C)C1=C(C)c2cc3[n-]c(cc4nc(cc5[n-]c(cc1n2)c(C)c5CCC(=O)O)C(CCC(=O)O)=C4C)c(C)c3C(C)SCC(N)C(=O)NC.[Fe+2] (stereo not drawn) | inactive | inactive | inactive | inactive | inactive | inactive | inactive | inactive | inactive | inactive | inactive | inactive | inactive | inactive | inactive | inactive | inactive | inactive | inactive | inactive
C[C@]12CC[C@@H]3c4ccc(O)cc4CC[C@H]3[C@@H]1C[C@H](O)C2O (stereo partly drawn) | inactive | inactive | inactive | inactive | inactive | inactive | inactive | inactive | inactive | inactive | inactive | inactive | inactive | inactive | inactive | inactive | inactive | inactive | inactive | inactive
Cc1ccc(Nc2ncccc2C(=O)O)cc1C | inactive | inactive | inactive | inactive | inactive | inactive | inactive | inactive | inactive | inactive | inactive | inactive | inactive | inactive | inactive | inactive | inactive | inactive | inactive | inactive
CCN1CCN(C(=O)NC(C(=O)NC2C(=O)N3C(C(=O)O)=C(CSc4nnnn4C)CSC23)c2ccc(O)cc2)C(=O)C1=O (stereo not drawn) | inactive | inactive | inactive | inactive | inactive | inactive | inactive | inactive | inactive | inactive | inactive | inactive | inactive | inactive | inactive | inactive | inactive | inactive | inactive | inactive
CCCCN1CC(O)C(O)C(O)C1CO (stereo not drawn) | inactive | inactive | inactive | inactive | inactive | inactive | inactive | inactive | inactive | inactive | inactive | inactive | inactive | inactive | inactive | inactive | inactive | inactive | inactive | inactive
CC[C@@H](C)C(N)C(=O)O (stereo partly drawn) | inactive | inactive | inactive | inactive | inactive | inactive | inactive | inactive | inactive | inactive | inactive | inactive | inactive | inactive | inactive | inactive | inactive | inactive | inactive | inactive
CC(O)C(N)C(=O)O (stereo not drawn) | inactive | inactive | inactive | inactive | inactive | inactive | inactive | inactive | inactive | inactive | inactive | inactive | inactive | inactive | inactive | inactive | inactive | inactive | inactive | inactive
CO/N=C(/C(=O)N[C@@H]1C(=O)N2C(C(=O)O)=C(CSc3nc(C)c(CC(=O)O)s3)CS[C@H]12)c1csc(N)n1 | inactive | inactive | inactive | inactive | inactive | inactive | inactive | inactive | inactive | inactive | inactive | inactive | inactive | inactive | inactive | inactive | inactive | inactive | inactive | inactive
COc1cccc2c1C(=O)c1c(O)c3c(c(O)c1C2=O)C[C@@](O)(C(=O)CO)C[C@@H]3OC1CC(N)C(O)C(C)O1 (stereo partly drawn) | 2240 nM (active) | 1690 nM (active) | 3790 nM (active) | 708 nM (active) | 1900 nM (active) | 6750 nM (active) | 1200 nM (active) | 1690 nM (active) | 1690 nM (active) | 4260 nM (active) | 3160 nM (active) | 1690 nM (active) | 631 nM (active) | 12600 nM (active) | 2510 nM (active) | 2000 nM (active) | 2240 nM (active) | 2000 nM (active) | 2240 nM (active) | 675 nM (active)
CCCCCCCCCCCC(=O)OCC(O)C1OCC(O)C1O (stereo not drawn) | inactive | inactive | inactive | inactive | inactive | inactive | inactive | inactive | inactive | inactive | inactive | inactive | inactive | inactive | inactive | inactive | inactive | inactive | inactive | inactive
CCCC(=O)O[C@]1(C(=O)COC(C)=O)CC[C@H]2C3C[C@H](F)C4=CC(=O)C=CC4(C)[C@@]3(F)[C@@H](O)CC21C (stereo partly drawn) | inactive | inactive | inactive | inactive | inactive | inactive | inactive |  |  | inactive | inactive |  |  | inactive | inactive |  |  | inactive |  | 
O=C(O)CC(O)CC(O)/C=C/c1c(C2CC2)nc2ccccc2c1-c1ccc(F)cc1 (stereo not drawn) | inactive | inactive | inactive | inactive | inactive | inactive | inactive | inactive | inactive | inactive | inactive | inactive | inactive | inactive | inactive | inactive | inactive | inactive | inactive | inactive
C[S+](C)CC[C@H](N)C(=O)O | inactive | inactive | inactive | inactive | inactive | inactive | inactive | inactive |  | inactive | inactive | inactive | inactive | inactive | inactive | inactive | inactive | inactive | inactive | inactive
CC1OC(OCC2OC(Oc3c(-c4ccc(OCCO)c(OCCO)c4)oc4cc(OCCO)cc(O)c4c3=O)C(O)C(O)C2O)[C@@H](O)C(O)C1O (stereo partly drawn) | inactive | inactive | inactive | inactive | inactive | inactive | inactive | inactive | inactive | inactive | inactive | inactive | inactive | inactive | inactive |  | inactive | inactive | inactive | inactive
C=C[C@H]1CN2CCC1C[C@H]2[C@H](O)c1ccnc2ccc(OC)cc12 (stereo partly drawn) | 891 nM (active) | 1350 nM (active) | 1200 nM (active) | 708 nM (active) | 1690 nM (active) | 1690 nM (active) | 849 nM (active) | 757 nM (active) | 757 nM (active) | 953 nM (active) | 794 nM (active) | 301 nM (active) | 282 nM (active) | 10000 nM (active) | 631 nM (active) | 1000 nM (active) | 891 nM (active) | 447 nM (active) | 1120 nM (active) | 338 nM (active)
CC1(Cn2ccnn2)[C@H](C(=O)O)N2C(=O)C[C@H]2S1(=O)=O (stereo partly drawn) | inactive | inactive | inactive | inactive | inactive | inactive | inactive | inactive | inactive |  | inactive | inactive | inactive | inactive | inactive | inactive | inactive | inactive | inactive | inactive
CCC(C(=O)O)C1OC(C(C)C(O)C(C)C(=O)C(CC)C2OC3(C=CC(O)C4(CCC(C)(C5CCC(O)(CC)C(C)O5)O4)O3)C(C)CC2C)C(C)CC1C (stereo not drawn) | 158 nM (active) | 67.5 nM (active) | 60.1 nM (active) | 112 nM (active) | 135 nM (active) | 33.8 nM (active) | 42.6 nM (active) | 95.3 nM (active) | 75.7 nM (active) | 67.5 nM (active) | 282 nM (active) | 53.6 nM (active) | 89.1 nM (active) | 199 nM (active) | 141 nM (active) | 178 nM (active) | 224 nM (active) | 158 nM (active) | 158 nM (active) | 
